Measured values taken from PubChem BioAssay (NCI).
Compounds without any hit were thinned out: in the full panel of roughly 83,000, 20% have a hit.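 Single-concentration screen, 48 h exposure, 96-well plates. Endpoint: percent growth. Below 10 = active.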 Unmarked numbers belong to inactive results. Active and inactive are the calls of the source.

Experiments:
Test in all cases: NCI-60 one-dose screen, 48 h (100 = growth as untreated, 0 = no growth, -100 = all killed)
Details in all cases: 10 µM unless noted
[1] = tested on: NCI-H23 lung
[2] = tested on: NCI-H226 lung
[3] = tested on: NCI-H322M lung
[4] = tested on: HOP-62 NSCLC
[5] = tested on: NCI-H460 lung
[6] = tested on: HOP-92 NSCLC
[7] = tested on: NCI-H522 lung
[8] = tested on: A549/ATCC NSCLC
[9] = tested on: 786-0 renal
[10] = tested on: COLO 205 colon

Compound | growth [1] | growth [2] | growth [3] | growth [4] | growth [5] | growth [6] | growth [7] | growth [8] | growth [9] | growth [10]
CSc1nc2ncncc2[nH]1 | 101% | 92.5% | 102% | 82.5% | 110% | 153% | 101% | 103% | 93.9% | 120%
Oc1ccc(C(c2ccc(O)cc2)C(Cl)(Cl)Cl)cc1 | 99.8% | 104% | 98.2% | 107% | 98.2% | 56.1% | 83.2% | 89.2% | 102% | 104%
CN[C@@H]1C[C@H]2O[C@@](C)([C@@H]1OC)n1c3ccccc3c3c4c(c5c6ccccc6n2c5c31)C(=O)N[C@H]4O | -48.8% (active) | -47.1% (active) | -25.8% (active) | -60.8% (active) | -63.7% (active) | -9.92% (active) | -37.2% (active) | -36.8% (active) | -87.5% (active) | -80.8% (active)
CCN1CCN(c2nc(C)cc(N(CCNc3ccnc4cc(Cl)ccc34)Cc3ccc4c(c3)OCO4)n2)CC1 | 67.5% | 75.3% | 36.3% | -19.8% (active) | 18.1% | -4.69% (active) | -0.151% (active) | 20.4% | -24.5% (active) | -75.8% (active)
O=C(Cn1ccc2ccccc21)Nc1ccc(-c2nc3ccccc3s2)cc1 | 94% | 102% | 98.8% | 103% | 105% | 105% | 102% | 98.3% | 103% | 101%
O=C(NOC[C@H](O)CO)c1ccc(F)c(F)c1Nc1ccc(I)cc1F | 19.6% | 49.5% | 12.3% | 27.7% | 54% | -28% (active) | 44.8% | 21.4% | 71.2% | 0.302% (active)
CCn1cc(-c2ccnc3[nH]c(-c4cccc(CN(C)C)c4)cc23)c(-c2ccc(NC(=O)N(C)C)cc2)n1 | 17.6% | 32.3% | 38.7% | 15% | 9.19% (active) | -13.3% (active) | 6.18% (active) | 14.9% | 35.1% | -26.9% (active)
CCN(CC)CCN1C(=O)c2cccc3c(-c4ccc5c(c4)ncn5C4CCCCC4)ccc(c23)C1=O | 20.2% | -29.9% (active) | 43.2% | 8.72% (active) | -30.9% (active) | -7.68% (active) | 21.3% | 18.8% | -46.1% (active) | -20.4% (active)
CSc1nc2ncnc(SC)c2[nH]1 | 96.1% | 98.2% | 101% | 77.8% | 109% | 98.7% | 76% | 62.3% | 98.9% | 103%
Cn1ncc(Cl)c1-c1cc(C(=O)N[C@H](CN)Cc2cccc(F)c2)sc1Cl | 33.4% | 34.5% | 28.6% | 25.4% | 8.53% (active) | -27.5% (active) | 6.11% (active) | 18.4% | -14.3% (active) | -73.9% (active)
COC(=O)CNC(=O)[C@@H](OC)[C@@H]1Cc2cc3cc(OC4CC(OC5CC(O)C(O)C(C)O5)C(O)C(C)O4)c(C)c(O)c3c(O)c2C(=O)[C@H]1OC1CC(OC2CC(OC3CC(C)(O)C(O)C(C)O3)C(O)C(C)O2)C(O)C(C)O1 (stereo not given in full) | -16.8% (active) | -10% (active) | 15.7% | 21.6% | 9.15% (active) | 9.61% (active) | -19% (active) | 7.82% (active) | -2.99% (active) | -17.6% (active)
COC(=O)[C@]12CC[C@@H](C)[C@H](C)[C@@H]1C1=CC[C@@H]3[C@@]4(C)C(C=O)=C[C@@](C)(COS(C)(=O)=O)C4=CC[C@@]3(C)[C@]1(C)CC2 | -45.8% (active) | -57% (active) | 12.2% | -14.5% (active) | -73.6% (active) | -87.7% (active) | -75.2% (active) | -14.6% (active) | -66% (active) | -39.9% (active)
COC(=O)Nc1nc2ccc(C(=O)c3ccc(N(C)C4COC4)cc3)cc2[nH]1 | 30.5% | 67.2% | 48.3% | 10.2% | 3.28% (active) | 46.8% | -31.5% (active) | 14.9% | 27.8% | -38.8% (active)
O=C(O)C1(Cc2cccc(Nc3nccs3)n2)CCC(Oc2cccc(Cl)c2F)CC1 (stereo not given) | 66% | 82.8% | 76.4% | 49.8% | 15.2% | 102% | -3.77% (active) | 41.9% | 75% | 59.5%
Nc1c(C(=O)c2ccccc2)sc2nc(-c3cccs3)cc(-c3cccs3)c12 | 67% | 80.6% | 80.8% | 59.6% | 14.2% | 69.2% | -20.7% (active) | 36.2% | 47.6% | 35.9%
CN1CCN(CCCOc2cccc3nc(Nc4ccc(Cl)c(C(F)(F)F)c4)ccc23)CC1 | 18.8% | 77.1% | 15.9% | 15.5% | -19.3% (active) | 10.2% | -40.6% (active) | 6.87% (active) | -42.9% (active) | -61.6% (active)
